# Screens (PubChem)
# Sampled rows, rich in hits. Any-hit rate of the full collection: about 2.8%.
# POLB inh: qHTS Assay for Inhibitors of DNA Polymerase Beta; Potency, µM (doses to about 114 µM), most hits filed as inhibitors; P06746; AID 485314, 2010; Pol beta primer extension/strand displacement, fluorescence kinetic; actives 1.3% (n = 340,000)
#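 Reaction started by 50 nM substrate onto compound-treated Pol beta (10 nM, 15 min preincubation, room temperature); plates read at 0 min and 10 min. Normalized concentration-effect data fitted by four-parameter Hill equation.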
# POLH inh: qHTS for Inhibitors of Polymerase Eta; recombinant Pol eta, fluorescent DNA replication assay; Potency, µM (titrated, usually from 114 µM), hits mostly inhibitors; actives 1.2% (n = 390,000); AID 588591, 2011
#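 Fluorescent replication assay: 50 nM final substrate added after a 15 min room-temperature compound preincubation with 10 nM enzyme. Signal taken at 0 min and again at 10 min.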
# PI4K2A inh: qHTS for small molecular inhibitors of PI4K2A. actives 0.13% (n = 420,000). purified PI4K2A, ADP-Glo luminescence, 1 h; hits give low values. activity change, negative = inhibition, % at 76.9 µM. Phosphatidylinositol 4-kinase type 2-alpha (Homo sapiens), Q9BTU6; in the data active means activity change below about -50%; inconclusive means mostly about -30% to -49%
#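 Compounds are screened against recombinant PI4K2A using PI as substrate and ATP, the latter dispensed at 300 microM. Reactions run one hour at ambient temperature before ADP-Glo detection; full inhibition defined by wells lacking enzyme.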
# POLK inh: qHTS for Inhibitors of Polymerase Kappa | actives 0.53% (n = 400,000) | purified Pol kappa, fluorescent DNA synthesis assay, 10 min | DNA polymerase kappa (Homo sapiens), Q9UBT6 | Potency, µM (titrated, usually from 107 µM), most hits filed as inhibitors
#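 10 nM Pol kappa preincubated 15 min at room temperature with compounds, then reaction started with substrate at 50 nM final. Fluorescence read kinetically at 0 and 10 min; buffer-only wells served as negative control.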
# POLI inh: qHTS for Inhibitors of Polymerase Iota; Potency, µM (highest dose often 115 µM), most hits filed as inhibitors; AID 588590, 2011; Pol iota fluorescent replication assay, 10 min; actives 1% (n = 390,000)
#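 Fluorescent replication assay read twice, at 0 min and 10 min after adding 50 nM (final) substrate. Enzyme (10 nM) and compounds were first incubated 15 min at room temperature; enzyme-free buffer wells were negative controls.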
# PI5P4K alpha inh: qHTS for Inhibitors of phosphatidylinositol 5-phosphate 4-kinase (PI5P4K). actives 1.2% (n = 330,000). Phosphatidylinositol 5-phosphate 4-kinase type-2 alpha (Homo sapiens), P48426. AID 652105, 2013. PI5P4Kalpha enzyme, ADP-Glo luminescence, 60 min; hits give low values. max response, %; active means max response of -50% or lower; inconclusive means between -30% and -50%; inactive means -30% or higher; further: value at the top dose of about 77 µM
#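 qHTS, 1536-well: enzyme/substrate mix, compound by pin tool, 5 microM ATP final; RT 60 min; ADP-Glo reagents 1 (45 min) then 2 (30 min); luminescence.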
# A number is an active result; - = inactive; ? = inconclusive; . = no result given; [ ] = dose if it differs, or a comment. Unless noted, the call rests on the fitted dose curve; in most records, active means well fitted inhibition curve with a large enough effect; inconclusive means small, poorly fitted or top-dose-only effect, or another doubt; inactive means no such curve, though single readings can be large or run the other way.
SMILES,POLB inh,POLH inh,PI4K2A inh,POLK inh,POLI inh,PI5P4K alpha inh
Cc1ccc(NC(=O)c2ccc(Nc3c([N+](=O)[O-])cc([N+](=O)[O-])cc3[N+](=O)[O-])cc2)cc1,?,?,-,-,20µM,-
Cc1c(C(=O)N2CCCC2)sc(NC(=O)c2cccc(Cl)c2)c1C#N,-,-,-,-,-,.
CN1C(=O)/C(=C/c2ccc(OCc3ccc(C(=O)O)cc3)c(Cl)c2)NC1=S,35.5µM,?,-,-,-,-
O=C(NCc1ccco1)c1cc2c(s1)CCCCC2,28µM,-,-,-,?,.
COc1ccc(/C=N/Nc2cc(C)nc3c(C)cccc23)cc1,25µM,?,-,-,-,-
O=C(CNC(=O)c1ccccc1)OCC(=O)c1ccccc1,.,.,.,-,-,.
CCOC(=O)c1ccc(NC(=O)C(CC)Sc2nc3ccncc3[nH]2)cc1 (stereo not drawn),-,-,-,-,-,.
COC(=O)C1=C(C)NC(C)=C(C(=O)OCCN(C)Cc2ccccc2)[C@H]1c1cccc([N+](=O)[O-])c1,.,.,.,-[12 µM],.,.
Cn1c2ccccc2c(=O)c2cc(C#Cc3cccc(N)c3)ccc21,.,-,-,-,-,-
COc1ccc2c3c(cccc13)C(=O)N(O)C2=O,35µM,-,-,-,-,-
COc1ccc(Cl)cc1C(=O)NNC(=O)C1COc2ccccc2O1 (stereo not drawn),-,-,-,-,-,-60
Cc1ccc(N2C(=O)c3ccccc3C2C(=O)c2cc(C)ccc2O)cc1 (stereo not drawn),-,-,-,-,-,-
O=C1C2C(c3ccccc3)CC=CC2C(c2cccc([N+](=O)[O-])c2)N1Cc1ccccc1 (stereo not drawn),.,.,.,-,-,.
Cc1ccc(/C(C#N)=C\c2ccc(N3CCOCC3)o2)cc1,-,-,-,-,-,.
CCOc1ccc(-c2nc(CSCC(=O)NC3CCC3)c(C)o2)cc1,.,.,-,.,.,.
C=CCNC(=O)CN(C(=O)c1csc2ccc(Cl)cc12)c1cccc(Br)c1,.,.,-,.,.,.
COc1cc(/C=C2\S/C(=N/S(=O)(=O)c3ccc(C)cc3)NC2=O)c([N+](=O)[O-])cc1OC,-,-,-,-,-,-
CCOCC(=O)Nc1ccc(-c2cn3c(C)csc3n2)cc1,-,-,-,-,-,.
C[C@H]1[C@@H](OC(=O)NCc2ccc(C(F)(F)F)cc2)CC[C@@]23CCCN2C(=O)CCC[C@@H]13,.,.,-,.,.,.
CC(=O)NC12CC3CC(C1)CC(C(=O)OCC(=O)c1cc(C)n(C)c1C)(C3)C2,.,-,-,-,-,-
Cc1ccccc1Cn1c2ccccc2c2cnn(CC(=O)NCCc3ccccc3)c(=O)c21,-,-,-,-,-,.
OCc1nc2ccccc2[nH]1,.,.,.,-,-,.
CCCCCCCCN1[C@@H](CC(=O)OC)c2ccc(/C=C/C(=O)OC)cc2S1(=O)=O,.,.,.,-,?,.
CC(=O)c1ccc(S(=O)(=O)N2CCNC(=O)C2)cc1,.,22µM,-,-,?,?
CC(C)(C)c1ccc(C(=O)Nc2cc(Cl)c(F)cc2C(=O)O)cc1,.,.,-,.,.,.
SMILES,POLB inh,POLH inh,PI4K2A inh,POLK inh,POLI inh,PI5P4K alpha inh
Cc1ccc(NC(=O)CSc2nc(NS(=O)(=O)c3ccc(C)cc3)cc(=O)[nH]2)cc1,28.2µM,-,-,-,-,.
CN(C)c1ccc(/C=C2\C(=N)N3N=C(CC(=O)N4CCCC4)SC3=NC2=O)cc1Br,-,-,-,?,79µM,-
COc1ccccc1/C=C/C=N/n1c(-c2n[nH]c3c2CCC3)n[nH]c1=S,7.9µM,?,-,-,-,?
N/C(=N\OC(=O)c1ccc(=O)n(Cc2ccccc2)c1)c1ccccn1,-,-,-,-,-,-
CC(=O)c1c(C)[nH]c(C(=O)OCC(=O)Nc2ncc(Cl)c(C)c2Cl)c1C,?,89µM,-,-,?,-54
O=C1c2c(O)cc(O)cc2O[C@H](c2ccc(O)c(O)c2)C1O (stereo partly drawn),.,.,.,1.3µM,.,.
CC(C)=CC(=O)OCC(=O)Nc1ncc(Cl)c(C)c1Cl,40µM,79µM,-,?,?,.
Cc1ccc(-c2cnn(-c3ccccc3)c2N)cc1,-,-,-76.1,-,-,?
